Assay outcomes (PubChem)
HCV inh – qHTS Assay for Inhibitors of Hepatitis C Virus (HCV). Huh7.5.1 HCVcc-Cre infection, luciferase reporter, 44 h. Potency, µM (titrated, usually from 41.8 µM), inactives show top-dose activity change, negative = inhibition, most hits filed as inhibitors. hit rate 3.4% among 340,000. AID 651820, 2012; active means well fitted inhibition curve with a large enough effect; inconclusive means small, poorly fitted or top-dose-only effect, or another doubt; inactive means no such curve, though single readings can be large or run the other way; further: potency means the concentration at half of the fitted maximal effect
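Seed cells (1,000/well) for 4 h; treat with compound and infect with HCVcc-Cre, moi about 0.5. Incubate 44 h, then detect luciferase activity.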
Lassa entry inh – qHTS for Inhibitors of binding or entry into cells for Lassa Virus. hit rate 1.2% among 300,000. AID 540256, 2011. Potency, µM (top dose mostly 37.9 µM), inactives show at the highest dose activity change, negative = inhibition, most hits filed as inhibitors. Lassa virus pseudotype entry inhibition, cell reporter; calls by dose curve; tested in HEK293 cells; further: potency means the concentration at half of the fitted maximal effect; nearly all actives have a fitted effect of over 50% in size
HCMV antiviral – qHTS Assay for inhibitors of the human cytomegalovirus (HCMV) | HFF cells, HCMV-luciferase reporter, 72 h; hits give low values | hit rate 4.5% among 410,000 | AID 1259415, 2018 | activity change, negative = inhibition, % at 57.5 µM; in the data active means activity change below about -60%; inconclusive means no clear call, values can overlap the other calls; inactive means above about -39%
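Inhibition of viral replication was scored as loss of reporter luminescence in HFFs infected with HCMV-luciferase (MOI 1 PFU/cell) for 72 h; compounds tested at 2 doses, normalized to buffer and Salinomycin controls.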
MARV entry inh – qHTS for inhibitors of binding or entry into cells for Marburg Virus; Marburg virus pseudotyped entry inhibition, cell reporter; Potency, µM (titrated, usually from 37.8 µM), inactives show at the top dose activity change, negative = inhibition, most hits filed as inhibitors; hit rate 1.8% among 300,000; AID 540276, 2011; calls by dose curve; tested in HEK293 cells; further: potency means the concentration at half of the fitted maximal effect
FMDV inh – High Throughput Screening for Foot and Mouth Disease Virus Antivirals; FMDV antiviral cell-based qHTS; Potency, µM (titrated, usually from 57.9 µM), for inactives: at the highest dose activity change, negative = inhibition, actives largely listed as inhibitors; hit rate 1.2% among 410,000; AID 1159524, 2015; calls by dose curve; tested in HEK293T cells; further: read-out not given here; potency means the concentration at half of the fitted maximal effect; nearly all actives have a fitted effect of over 45% in size
* hit, by the source's call; ! = not active in a repeat; [ ] = dose if it differs, or a comment. This is a sample that favours compounds with a hit; in the whole collection about 7.9% have one here. On the % scale 0 is the no-effect control and ±100 the full control effect.

Results for Oc1nc(Nc2cccc(Cl)c2)sc1/C=C1\C=Nc2ccccc21 ?
HCV inh: -23%; Lassa entry inh: inconclusive; HCMV antiviral: -20; MARV entry inh: inconclusive; FMDV inh: inconclusive

What do the screens show for `CC(=O)c1cccc(S(=O)(=O)N2CCN(c3nc4cc(C)cc(C)c4cc3C#N)CC2)c1`?
HCV inh: 13µM*; Lassa entry inh: -12%; HCMV antiviral: 4; MARV entry inh: inconclusive; FMDV inh: -22%

What do the screens show for `CCOC(=O)c1ccc(NC2=CC(=O)C(=O)c3ccccc32)cc1`?
HCV inh: -16%; Lassa entry inh: inconclusive; HCMV antiviral: 20; MARV entry inh: inconclusive; FMDV inh: -3%

How did Cc1cc(C(=O)COC(=O)c2ccco2)c(C)n1Cc1ccco1 do in these assays?
HCV inh: 8%; Lassa entry inh: 15µM*; HCMV antiviral: 3; MARV entry inh: inconclusive; FMDV inh: 8.9µM*

Results for C[C@H]1CC[C@H]2C(=O)NC[C@H](O)CN2[C@H]1c1ccc(Br)cc1 ?
MARV entry inh: -10%[14.2 µM]

How did O=S(=O)(c1ccccc1)N1CCN(C(=S)NCCc2ccccc2)CC1 do in these assays?
HCV inh: -6%; Lassa entry inh: -19%[46.1 µM]; HCMV antiviral: -72*; MARV entry inh: -2%[46.1 µM]; FMDV inh: 30%

How did Cc1cccc(NC(=O)Cn2cc(C(=O)c3ccccc3)c3ccccc32)c1C do in these assays?
Lassa entry inh: 0%[46.1 µM]; HCMV antiviral: -67*; MARV entry inh: inconclusive; FMDV inh: inconclusive

What do the screens show for `S=c1[nH]cnc2scc(-c3ccccc3)c12`?
HCV inh: -4%; Lassa entry inh: -13%; HCMV antiviral: -77*; MARV entry inh: 16%; FMDV inh: -16%

Results for CC(=O)Oc1ccc(-c2ccc(C(=O)NCCc3ccc(S(N)(=O)=O)cc3)cc2)cc1 ?
HCV inh: 6%; Lassa entry inh: -10%[46.1 µM]; HCMV antiviral: -1; MARV entry inh: inconclusive; FMDV inh: -15%

Results for CC(C)CNC(=O)c1cc([N+](=O)[O-])ccc1N1CCCCC1 ?
HCV inh: -16%; Lassa entry inh: 1%; HCMV antiviral: inconclusive; MARV entry inh: 1%; FMDV inh: -5%

Results for CN1C(=O)c2c(sc3c2CC(C)(C)SC3)N2CCN=C12 ?
HCV inh: 11µM*; Lassa entry inh: -6%; HCMV antiviral: -5; MARV entry inh: -10%; FMDV inh: inconclusive

Results for COc1cccc(CNC(=O)CCc2c(C)nn(-c3ccc(N4CCCC4)nn3)c2C)c1 ?
Lassa entry inh: -1%[46.1 µM]; HCMV antiviral: inconclusive; FMDV inh: -12%

What do the screens show for `CCCCCCCC[n+]1cccc(C(=O)N(CC)CC)c1`?
HCV inh: 6%; Lassa entry inh: -3%; HCMV antiviral: 2; MARV entry inh: 11%; FMDV inh: -3%

Results for CC1=CC2/C=C(\C)CCC(O)C(O)/C=C/C(=O)C23C(=O)NC(CC(C)C)C3C1C (stereo not drawn) ?
HCV inh: inconclusive; FMDV inh: 6.3µM*

Results for CCS(=O)(=O)c1ncc(Cl)c(C(=O)N2CCN(c3ccc(OC)cc3)CC2)n1 ?
Lassa entry inh: inconclusive; HCMV antiviral: -99*; MARV entry inh: inconclusive; FMDV inh: 32µM*

Results for O=S(=O)(NCC1CCCO1)c1ccccc1 (stereo not drawn) ?
HCV inh: 5%; HCMV antiviral: 34; FMDV inh: 7%

How did CCC(SC1=Nc2ccccc2C2=NC(CC(C)C)C(=O)N12)C(=O)Nc1ccc2c(c1)OCO2 (stereo not drawn) do in these assays?
HCV inh: 8.9µM*!; Lassa entry inh: 16%; HCMV antiviral: 20; MARV entry inh: inconclusive; FMDV inh: 33%

What do the screens show for `CCc1nnc(NC(=O)c2ccc(S(=O)(=O)N(C)c3ccccc3)cc2)o1`?
HCV inh: 7.1µM*; Lassa entry inh: inconclusive; HCMV antiviral: -75*; MARV entry inh: inconclusive; FMDV inh: 0%

What do the screens show for `CCN(CC)CCOC(=O)c1ccc(Cl)cc1`?
HCV inh: 14%; Lassa entry inh: 4%; HCMV antiviral: -16; MARV entry inh: -3%[46.1 µM]; FMDV inh: -8%

What do the screens show for `O=C(O)c1ccc(NC2=C/C(=N/S(=O)(=O)c3cccs3)c3ccccc3C2=O)cc1`?
HCMV antiviral: -24; FMDV inh: 10µM*

Results for Cc1ncc2c(c1CNC(=O)/C=C/c1cccs1)CCN(C(=O)c1c(C)noc1C)C2 ?
FMDV inh: -5%

Results for O=C(c1ccccc1)c1coc2ccc(O)c(Cl)c12 ?
Lassa entry inh: -10%[14.3 µM]; HCMV antiviral: 28; MARV entry inh: -7%; FMDV inh: 0%

How did COc1ccc(NC(=O)Nc2c[nH]c(=O)[nH]c2=O)c(OC)c1 do in these assays?
Lassa entry inh: 6%[46.1 µM]; HCMV antiviral: 1; FMDV inh: -9%

Results for COc1ccc(/C=N/Nc2nc(-c3cccc(S(=O)(=O)N4CCCC4)c3)cs2)cc1OC ?
HCV inh: 10µM*; Lassa entry inh: -9%; HCMV antiviral: inconclusive; MARV entry inh: inconclusive; FMDV inh: inconclusive

What do the screens show for `CCN(CC)S(=O)(=O)c1ccc(C(=O)/C=C/c2ccc(-c3ccc([N+](=O)[O-])cc3)o2)cc1`?
HCV inh: -14%; HCMV antiviral: 6; FMDV inh: -11%

What do the screens show for `COc1ccccc1-c1c(-c2ccc(O)cc2O)n[nH]c1C(F)(F)F`?
HCV inh: inconclusive; HCMV antiviral: active; FMDV inh: 16µM*

What do the screens show for `CC(=O)N1c2c(cc(Br)cc2S(=O)(=O)Nc2ccc(OC(F)(F)F)cc2)CC1C` (stereo not drawn)?
Lassa entry inh: 4%[46.1 µM]; HCMV antiviral: -82*; MARV entry inh: -23%[46.1 µM]; FMDV inh: 25%

Results for Cc1ccc2ncccc2c1[N+](=O)[O-] ?
HCV inh: 5%; Lassa entry inh: -5%; HCMV antiviral: -23; MARV entry inh: 5%[46.1 µM]; FMDV inh: -12%

What do the screens show for `O=C(c1cnc2c(c1)COc1ccccc1-2)c1ccccc1O`?
Lassa entry inh: inconclusive; HCMV antiviral: -27; MARV entry inh: 14%[46.1 µM]; FMDV inh: 22%

Results for O=C(CSc1cccc2cccnc12)Nc1cc(C(=O)O)cc(C(=O)O)c1 ?
HCV inh: 11µM*; Lassa entry inh: 26%[46.1 µM]; HCMV antiviral: 13; MARV entry inh: 14%[46.1 µM]; FMDV inh: -11%

Results for Cc1cc(Cl)c(OCCCNCc2ccccc2)c(Br)c1 ?
HCV inh: 25µM*; Lassa entry inh: -14%; HCMV antiviral: 20; MARV entry inh: inconclusive; FMDV inh: -15%
